Screening data as filed in PubChem BioAssay.
This is a sample that favours compounds with a hit; in the whole collection about 21% have one here.
TDP1 cell noCPT: qHTS for Inhibitors of human tyrosyl-DNA phosphodiesterase 1 (TDP1): qHTS in cells in absence of CPT | DT40 Tdp1-/- hTDP1 cells, no CPT, ATP luminescence, 48 h | 15% of 420,000 active | Potency, µM (series often up to 46.2 µM), without a hit: top-dose activity change, negative = growth inhibition, usual class: inhibitors; further: potency means the concentration at half of the fitted maximal effect; nearly all actives have a fitted effect of over 55% in size
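Compound effects on proliferation are scored in DT40 Tdp1-/-;hTDP1 cells in the absence of CPT. ATP levels (CellTiter-Glo luminescence) are recorded after a ≥48 hr, 37 °C incubation.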
RORg inh: qHTS for inhibitors of ROR gamma transcriptional activity. Drosophila S2 Gal4-RORgamma UAS-luciferase reporter, 20 h. 5.4% of 310,000 active. Potency, µM (highest dose often 53.6 µM), inactives show at the top dose activity change, negative = inhibition, actives largely listed as inhibitors. AID 2551, 2010. Nuclear receptor ROR-gamma (Mus musculus), P51450; further: potency means the concentration at half of the fitted maximal effect; nearly all actives have a fitted effect of over 60% in size
Target sequence (P51450 whole entry, looked up, the tested form may be a part): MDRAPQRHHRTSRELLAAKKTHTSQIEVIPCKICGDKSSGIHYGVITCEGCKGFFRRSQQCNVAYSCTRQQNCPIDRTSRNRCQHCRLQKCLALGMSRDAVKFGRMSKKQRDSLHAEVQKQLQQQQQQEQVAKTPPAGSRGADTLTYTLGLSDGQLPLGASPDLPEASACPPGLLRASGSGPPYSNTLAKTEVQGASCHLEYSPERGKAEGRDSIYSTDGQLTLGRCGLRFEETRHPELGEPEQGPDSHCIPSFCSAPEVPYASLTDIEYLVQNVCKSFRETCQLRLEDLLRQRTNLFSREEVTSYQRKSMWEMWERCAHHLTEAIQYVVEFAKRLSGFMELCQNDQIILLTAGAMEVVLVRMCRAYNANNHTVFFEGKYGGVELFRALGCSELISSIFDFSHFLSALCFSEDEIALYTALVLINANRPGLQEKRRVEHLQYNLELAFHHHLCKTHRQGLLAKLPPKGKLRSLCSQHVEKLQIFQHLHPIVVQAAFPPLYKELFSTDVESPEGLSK
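Schneider cells (Drosophila), stable Gal4 DBD–ROR gamma + UAS-luc; 1 hr cmpd preincubation; Cu2+ induction 700 uM final; 20 hr ambient; luminescence.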
IL1B secr inh: qHTS for Inhibitors of Inflammasome Signaling: IL-1-beta AlphaLISA Primary Screen | THP-1 LPS/ATP IL-1B secretion, AlphaLISA, 16 h; active compounds read low | activity change, % at 57.5 µM | 4.7% of 360,000 active | AID 743279, 2014; in the data active means activity change below about -50%; inconclusive means mostly about -30% to -49%
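THP-1 cells pretreated 1 hr with compounds (up to 57.5 uM final), then stimulated with LPS (250 ng/mL final) plus ATP (1.25 mM final); secreted IL-1B measured by AlphaLISA after 16 hr, decreased signal indicating inhibition.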
ELG1 DNA repair: qHTS screen for small molecules that inhibit ELG1-dependent DNA repair in human embryonic kidney (HEK293T) cells expressing luciferase-tagged ELG1 | 2.3% of 330,000 active | Potency, µM (titrated, usually from 46.1 µM), for the others: at the highest dose activity change, negative = inhibition, hits mostly inhibitors | HEK293T ELG1-luciferase reporter, luminescence, 16 h; DNA damage induced by 5-fluorouridine; further: potency means the concentration at half of the fitted maximal effect; nearly all actives have a fitted effect of over 55% in size
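5-Fluorouridine DNA damage + compound/DMSO, 2,000 cells/well, 16 h, 37 °C/5% CO2. ONE-Glo, 30 min RT, luminescence. Readout = decrease in reporter signal.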
TDP1 cell CPT: qHTS for Inhibitors of human tyrosyl-DNA phosphodiesterase 1 (TDP1): qHTS in cells in presence of CPT; chicken DT40 Tdp1-/-;hTDP1 cells + 20 nM CPT, ATP luminescence, 48 h; Potency, µM (highest dose often 46.2 µM), for the others: at the top dose activity change, negative = growth inhibition, most hits filed as inhibitors; 12% of 420,000 active; further: potency means the concentration at half of the fitted maximal effect; nearly all actives have a fitted effect of over 55% in size
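Chicken DT40 Tdp1-/- cells complemented with human TDP1, 400 cells/well, exposed to compounds plus 20 nM camptothecin for at least 48 h at 37 C; viability read as ATP content by CellTiter-Glo luminescence.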
VP16 counter: VP16 counterscreen qHTS for inhibitors of ROR gamma transcriptional activity; Drosophila S2 Gal4-VP16 UAS-luciferase, luminescence, 20 h; 3.5% of 310,000 active; Potency, µM (top dose mostly 53.6 µM), for the others: top-dose activity, negative = inhibition, actives largely listed as inhibitors;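 further: Gal4-VP16 expression switched on by copper sulfate through the metallothionein promoter; potency means the concentration at half of the fitted maximal effect; nearly all actives have a fitted effect of over 50% in size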
* marks the source's active call; other numbers are inactive results; ? = inconclusive; · = no result given; [ ] = another dose, or the depositor's remark. Unless noted, the call rests on the fitted dose curve; in most records, active means well fitted curve in the direction sought with a large enough effect; inconclusive means small, poorly fitted or top-dose-only effect, or another doubt; inactive means no such curve, though single readings can be large; an effect the other way counts as inactive or inconclusive. On the % scale 0 is the no-effect control and ±100 the full control effect.

SMILES | TDP1 cell noCPT | RORg inh | IL1B secr inh | ELG1 DNA repair | TDP1 cell CPT | VP16 counter
CN(C)c1cccc2c1c(NC(=O)c1ccc(F)cc1)nn2C | ? | -17% | 26 | 2% | ? | -5%
CCOC(=O)c1ccc(NC(=O)CSc2nccn2-c2cc(C)cc(C)c2)cc1 | 18µM* | · | · | · | 23µM* | ·
COc1cc(/C=C/C(=O)OCC(=O)NCc2ccccc2OC)ccc1O | -11% | · | -9 | ? | ? | ·
CCC(C)NC(=O)CSc1nc2c(sc3ccccc32)c(=O)n1Cc1ccccc1Cl (stereo unspecified) | 3.3µM* | · | · | · | ? | ·
Cc1nc(Nc2ccc3c(c2)OCCO3)c2oc3ccccc3c2n1 | 21µM* | 24% | -84* | -4% | ? | -5%
CCc1nc2ccc(C(=O)NCCCn3ccnc3)cn2c1N(C)C(=O)C1CCCCC1 | -10% | · | -13 | · | -7% | ·
COc1ccc(NC(=O)c2ccco2)cc1NC(=O)c1ccc(C)cc1 | ? | 35% | -5 | ? | -14% | -2%
Cc1ccccc1C(=O)Nc1nnc(S(=O)(=O)N2CCCCC2)s1 | 3% | 27% | -11 | 9% | ? | -3%
COC(=O)c1ccc2c(=O)[nH]c(CCl)nc2c1 | 15µM* | 13µM* | -97* | -3% | 12µM* | -17%
CCOC(=O)/C=C/C(=O)OCC(=O)Nc1cccc(Br)c1 | ? | -6% | -62* | -10% | -19% | -9%
CCN(C(=O)CN1CCC(C(=O)OC)CC1)c1c(N)n(Cc2ccccc2)c(=O)[nH]c1=O | 4% | · | 0 | ? | -11% | ·
Cc1cccc2c3c(ccc12)C1=C(C(=O)C3=O)[C@@H](C)CO1 | · | -1% | · | · | · | -11%
CCn1c(C)nc2cc(C(=O)NNC(=S)NC(=O)c3ccccc3)ccc21 | 23µM* | ? | 14 | -15% | ? | 2%
CCC(=O)Oc1c(Sc2ccc(Cl)cc2)c(C)nn1-c1ccccc1 | 0.52µM* | · | · | · | ? | ·
O=C(NCc1ccccc1F)c1cc2ccccn2n1 | ? | · | · | · | -17% | ·
Cc1cc(-c2ccc(N=Nc3cc(S(=O)(=O)O)c4ccccc4c3N)c(C)c2)ccc1N=Nc1cc(S(=O)(=O)O)c2ccccc2c1N | · | -2% | · | · | · | -20%
CC(c1ccccc1)n1ccnc1CO (stereo unspecified) | -6% | · | -3 | · | 2% | ·
COc1ccc(NC(=O)C2CC(=O)n3cnnc3S2)cc1 (stereo unspecified) | 4.6µM* | ? | -4 | -3% | 2.3µM* | ?
NCC[C@H](O)C(=O)N[C@@H]1C[C@H](N)[C@@H](O[C@H]2O[C@H](CN)[C@@H](O)[C@H](O)[C@H]2O)[C@H](O)[C@H]1O[C@H]1O[C@H](CO)[C@@H](O)[C@H](N)[C@H]1O | 17% | -15% | 19 | 8% | 10% | -21%
O=c1cc(-c2ccccc2O)oc2cc(O)cc(O)c12 | 21µM* | -23% | · | · | 30µM* | -18%
CC(C)(C)OC(=O)N1CCC[C@H]1c1nnc(SCc2ccc(Cl)cc2Cl)o1 | 15µM* | 33% | ? | · | ? | 17%
CC(C)(C)c1ccc(C2=CSC3=NCCN23)cc1 | ? | 10µM* | ? | -1% | ? | -17%
Cc1ccc(-n2nc(C)c3c(C)cc(=O)n(CC(=O)Nc4ccc(Br)cc4F)c32)cc1 | -10% | · | · | · | -6% | ·
COc1ccc(N2C(=O)CC(Sc3ncn[nH]3)C2=O)c(OC)c1 (stereo unspecified) | 2.9µM* | 3.2µM* | -17 | -15% | 2.9µM* | 22µM*
O=C(Nc1ccc(S(=O)(=O)N2CCCCC2)cc1)c1ccc(Cl)nc1 | 6.5µM* | · | -21 | ? | 18µM* | ·
SMILES | TDP1 cell noCPT | RORg inh | IL1B secr inh | ELG1 DNA repair | TDP1 cell CPT | VP16 counter
CCCCOc1ccc(C2=NC(c3ccncc3)=Nc3ccc(OCC)cc3N2)cc1 | ? | · | · | · | 16µM* | ·
CC1(Cc2cccc(C#N)c2)C(=O)Nc2c(Cl)cccc21 (stereo unspecified) | -26% | · | -5 | · | -20% | ·
NCCCNCCCCNC(=O)C(O)NC(=O)CCCCCCN=C(N)N (stereo unspecified) | 1.2µM* | · | · | · | 1.2µM* | ·
Cc1ccc(NS(=O)(=O)c2ccc3c(c2)CCN3C(=O)C2CC2)c(C)c1 | 21µM* | · | · | · | ? | ·
N=c1n(Cc2ccccc2)c2ccccc2n1CC(O)COc1ccccc1 (stereo unspecified) | 6.5µM* | 5% | -88* | ? | 7.3µM* | -21%
COc1nc(C)ccc1-c1noc(-c2cccs2)n1 | 9% | 1.8µM* | -3 | ? | -4% | ?
COc1ccc(CN2C(=NC(=O)c3ccccc3)SC3CS(=O)(=O)CC32)cc1OC (stereo unspecified) | 4% | 4% | -57* | ? | 0% | -2%
CCOc1cc(C(=O)Nc2cc(C)ccn2)cc(OCC)c1OCC | ? | 16µM* | -2 | ? | 18µM* | ?
COc1cc(CN2CCN(Cc3ccc(C)cc3)C(CCO)C2)cc(OC)c1O (stereo unspecified) | ? | -1% | 1 | 5% | 21µM* | 2%
COc1ccc(NC(=O)Nc2ccc3c(c2)C(=O)N([C@@H](C)CO)C[C@@H](C)[C@@H](CN(C)S(=O)(=O)c2cn(C)cn2)O3)cc1 | 4% | · | 14 | 16% | 14% | ·
Cc1ccc(S(=O)(=O)N2CCCN(C(=O)c3cc4ccccc4[nH]3)CC2)cc1 | ? | ? | -61* | 26% | 2% | ?
O=C(O)C1CCCCN1S(=O)(=O)c1ccccc1 (stereo unspecified) | 4% | -15% | 12 | 13% | 2% | -3%
Cc1ccc(NC(=O)c2cc(=O)[nH]c3ccccc23)cc1 | 23% | -14% | -8 | 2% | -2% | -5%
CCOC(=O)c1c(C)[nH]c(C(=O)OCc2ccc(F)cc2)c1C | 2% | ? | -22 | ? | -9% | -17%
C=CCNc1nc(C(=O)OCC)nc2ccccc12 | -20% | -1% | -10 | 12% | -5% | 5%
